These results are taken from the supplement of paper PMC6555819.

Holding throughout (experiment): PBM binding z-score (relative to random genomic background probes); higher = stronger binding; sequences stand for … in GC…GCGATTGACAGCGTAGAATGAAGG
For test [1], the system named is FXR:RXRa (NR concentration 270 nM, RXRa partner concentration 90 nM). A digest of the protocol:
(§1)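 On custom Agilent 4×180K arrays, double-stranded probes with 34-nt variable regions carried direct-repeat seeds, single-nucleotide variants, half-site ablations or random human genomic background. Ligand-free nuclear receptor dimers were applied for 1 h, and binding was read with antibodies against each partner (one per run). Binding z-scores come from regression-normalized fluorescence, with the random background probes as reference.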

For test [2], the system named is LXRa:RXRa (NR concentration 270 nM, RXRa partner concentration 90 nM). Put shortly:
as §1

Test [3] has as its system LXRa homodimer (NR concentration 270 nM). Put shortly: as §1
Test [4] has as its system LXRb:RXRa (NR concentration 270 nM, RXRa partner concentration 90 nM). Put shortly: as §1
Test [5] deals with LXRb homodimer (NR concentration 270 nM). A digest of the protocol:
as §1

Test [6] deals with PPARa:RXRa (NR concentration 270 nM, RXRa partner concentration 90 nM). A digest of the protocol: as §1
For test [7], the system named is PPARg:RXRa (NR concentration 180 nM, RXRa partner concentration 90 nM). A digest of the protocol: as §1
The test system of test [8] is PPARg:RXRa 270nM:90nM, anti-RXR (NR concentration 270 nM, RXRa partner concentration 90 nM). A digest of the protocol: as §1
The test system of test [9] is PPARg:RXRa 30nM:10nM, anti-RXR (NR concentration 30 nM, RXRa partner concentration 10 nM). Put shortly: as §1
The test system of test [10] is PPARg:RXRa 90nM:30nM, anti-RXR (NR concentration 90 nM, RXRa partner concentration 30 nM). Put shortly: as §1

Turning to CGACAAAGTTCAAGGTAACGTAACAGAAAGCAGC, the PBM binding z-score in test [1] amounted to 5.84; in test [2], 5.54; in [3], 1.97; in test [4] it was 3.29; in test [5], 0.658; in test [6], 4.63. Besides, the PBM binding z-score was 3.59 in test [7], 4.67 in [8], 1.47 in test [9] and 3.46 in test [10].

As to TATACAGGGTCAAAGGACAGAGTACGAATGTCGA, the PBM binding z-score amounted to 7.39 in [1]; 6.09 in test [2]; 2.79 in test [3]; 4.85 in test [4]; 2.96 in [5]; 6.24 in [6]. For the same sequence, the PBM binding z-score in test [7] was 7.83; in test [8], 6.55; in [9], 4.83; in test [10] it was 5.84.

For ATACCACGGTGATCGTGAGGTCGTTGATACTAAC, the PBM binding z-score was 1.06 in [1]; 0.834 in [2]; 0.899 in test [3]; 0.931 in test [4]; -0.0132 in [5]; 0.958 in [6]. Moreover, the PBM binding z-score in [7] is 0.3; in [8], 0.0838; in test [9], -0.0631; in [10] it was 0.19.

As to CCGACTGGGGCATAAGGTTGCCATAAGCCAGCCC, the PBM binding z-score in test [1] is -0.333; in test [2], -0.188; in test [3], -0.75; in test [4], -0.498; in [5], -1.17; in [6], 0.636. Moreover, the PBM binding z-score in [7] was 0.999; in test [8], 1.81; in [9], -0.189; in test [10], 1.12.

On to GCGACTAGGGCATCAGCAGGTTACCATAACTTAA, for which the PBM binding z-score in [1] was -0.0195; in test [2], -0.0261; in test [3], -0.362; in test [4], -0.000126; in test [5], -0.683; in [6] it was 0.802. Moreover, the PBM binding z-score is 1.41 in test [7], 1.17 in [8], -0.0852 in test [9] and 0.611 in test [10].

Consider ATCGAAAGGTCGACGAGGTGAGCATACACCGTTT, for which the PBM binding z-score in test [1] worked out at 4.55; in [2], 3.16; in test [3] it was 0.0611; in test [4], 2.6; in test [5], 0.486; in test [6], 4.14. The PBM binding z-score in test [7] was 2.93; in test [8] it was 3.33; in [9] it was 0.968; in test [10], 2.23.

On to TCTATTAGTTGATTTGGGCAACCGAAACAGCGGA, for which the PBM binding z-score in test [1] was 0.267; in test [2], 0.602; in test [3] it was 0.223; in test [4], 0.863; in test [5], 1.2; in [6] it was 0.657. Besides, the PBM binding z-score in test [7] was -0.145; in [8], 1.83; in test [9], 3.74; in test [10], 3.01.

Regarding ATCTCTAGGTAACCAAGTTAAGTGAATGCCGAAC, the PBM binding z-score was 0.211 in test [1]; 0.255 in [2]; 0.398 in test [3]; 0.412 in test [4]; 0.551 in test [5]; 0.58 in [6]. Also, the PBM binding z-score in test [7] was found to be 0.376; in test [8], 0.507; in test [9] it was 0.346; in test [10], 0.476.

For AGAATGAGGTTATTAAGGTCAGGGAATTGCGGTC, the PBM binding z-score came out at 4.55 in [1]; 4.8 in [2]; 3.44 in [3]; 3.59 in test [4]; 0.546 in test [5]; 4.4 in test [6]. For the same sequence, the PBM binding z-score turned out to be 3.54 in test [7], 4.22 in test [8], 1.62 in test [9] and 3.18 in test [10].

CCTACTGGGCCAAACAGGTCATTGATGCCGATAA: the PBM binding z-score in test [1] is 0.606; in test [2], 0.905; in test [3] it was 0.657; in test [4], 1.55; in [5], -0.709; in test [6], 2.56. Also, the PBM binding z-score came to 1.79 in test [7], 2.18 in test [8], 0.412 in [9] and 1.43 in test [10].

Consider ATTTCTAGGTAAGACTCAGTTCAGTGAAGAACGC, for which the PBM binding z-score in [1] is 0.897; in test [2], 0.946; in test [3], 0.909; in test [4] it was 0.543; in test [5], 1.31; in [6] it was 0.972. In addition, the PBM binding z-score turned out to be 0.289 in test [7], 0.947 in test [8], 0.807 in test [9] and 0.822 in test [10].

Consider CGTCCAAGGTCATAGGAGGTCAGTGAAGACAGAT, for which the PBM binding z-score is 7.58 in test [1]; 7.44 in test [2]; 4.4 in test [3]; 5.99 in test [4]; 1.01 in test [5]; 5.84 in test [6]. For the same sequence, the PBM binding z-score in [7] is 5.77; in test [8], 5.68; in [9], 2.12; in test [10], 4.17.
